According to PubChem BioAssay (EPA / NIEHS):
The source made the active and inactive calls. Rule for the calls: active = hit-call score of the fitted dose curve at least 0.9, where 1 is the maximum; inactive = score below 0.9.

What was measured:
Settings in all cases: mRNA level, 48 h; actives raise or lower the signal
[1] = read-out: matrix metalloproteinase-10 (MMP10), MMP10 (gene 4319); assay: LTEA_HepaRG_MMP10: Life Technologies and Expression Analysis (LTEA) Assay for matrix metalloproteinase-10 (MMP10) using HepaRG (AID 2283517)
In short: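 Transcript levels come from Fluidigm qRT-PCR normalized to three housekeeping genes, with curves fitted bidirectionally against 0.5% DMSO. Human HepaRG cells were dosed for 48 hours at concentrations up to 100 uM.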

[2] = read-out: MYC, MYC (gene 4609); assay: LTEA_HepaRG_MYC: Life Technologies and Expression Analysis (LTEA) Assay for MYC using HepaRG (AID 2283518)
In short: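 Differentiated human HepaRG cells, plated 48 h then switched to serum-free induction medium, were exposed in duplicate for 48 h to 8-point half-log series up to 100 uM in 0.5% DMSO. MYC mRNA measured by qRT-PCR, normalized to ACTB/GAPDH/POLR2A.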

[3] = read-out: matrix metalloproteinase-3 (MMP3), MMP3 (gene 4314); assay: LTEA_HepaRG_MMP3: Life Technologies and Expression Analysis (LTEA) Assay for matrix metalloproteinase-3 (MMP3) using HepaRG (AID 2283519)
In short: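 qRT-PCR read-out of MMP3 mRNA (normalised to three housekeeping genes) in HepaRG liver cells after 48 h chemical exposure; 8-point half-log series, top 100 uM, 0.5% DMSO vehicle. Bidirectional curve fitting against DMSO baseline.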

[4] = read-out: Paternally Expressed 10 (PEG10), PEG10 (gene 23089); assay: LTEA_HepaRG_PEG10: Life Technologies and Expression Analysis (LTEA) Assay for Paternally Expressed 10 (PEG10) using HepaRG (AID 2283520);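 for AC50: PEG10 transcript by qRT-PCR normalised to ACTB GAPDH and POLR2A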
In short: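 After 48 h exposure of differentiated HepaRG cells (0.5% DMSO vehicle, eight concentrations up to 100 uM, duplicates), PEG10 mRNA was measured by TaqMan qRT-PCR. Values were normalised to endogenous control genes and analysed bidirectionally against vehicle.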

[5] = read-out: Nuclear factor NF-kappa-B p105 subunit (Homo sapiens) (UniProt P19838); assay: LTEA_HepaRG_NFKB1: Life Technologies and Expression Analysis (LTEA) Assay for Nuclear Factor Kappa B Subunit 1 (NFKB1) using HepaRG (AID 2283521);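 note: TaqMan qRT-PCR transcript normalised to ACTB GAPDH and POLR2A housekeeping genes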
In short: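 Differentiated human HepaRG cells in serum-free induction medium with 0.5% DMSO were exposed for 48 h to eight half-log concentrations, top 100 uM, in duplicate. NFKB1 mRNA measured by Fluidigm TaqMan qRT-PCR, normalised to ACTB, GAPDH and POLR2A; bidirectional fit versus DMSO.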

[6] = read-out: Protein phosphatase 2A (PPP2R4), PTPA (gene 5524); assay: LTEA_HepaRG_PPP2R4: Life Technologies and Expression Analysis (LTEA) Assay for Protein phosphatase 2A (PPP2R4) using HepaRG (AID 2283522)
In short: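 Using HepaRG cultures maintained in 0.5% DMSO, chemicals are tested 48 h at up to 100 uM in duplicate. Induction or suppression of PPP2R4 mRNA, measured by qRT-PCR, is fitted bidirectionally against the vehicle baseline.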

[7] = read-out: Phosphatase and tensin (PTEN), PTEN (gene 5728); assay: LTEA_HepaRG_PTEN: Life Technologies and Expression Analysis (LTEA) Assay for Phosphatase and tensin (PTEN) using HepaRG (AID 2283523)
In short: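 HepaRG, 48 h exposure, 8-pt half-log series from 100 uM top, 0.5% DMSO vehicle, duplicates. Readout: Fluidigm qRT-PCR of PTEN transcript; housekeeping normalization (ACTB, GAPDH, POLR2A). Gain or loss fitted relative to DMSO baseline.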

[8] = read-out: solute carrier (SLC22A1), SLC22A1 (gene 6580); assay: LTEA_HepaRG_SLC22A1: Life Technologies and Expression Analysis (LTEA) Assay for solute carrier (SLC22A1) using HepaRG (AID 2283524)
In short: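 qRT-PCR readout (TaqMan, Fluidigm arrays) of SLC22A1 transcript, normalized to three housekeeping genes; bidirectional curve fit relative to 0.5% DMSO vehicle. Differentiated human HepaRG cells, 48 h chemical exposure, top concentration 100 uM, half-log steps, eight points.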

[9] = read-out: Pyruvate Dehydrogenase Kinase 4 (PDK4), PDK4 (gene 5166); assay: LTEA_HepaRG_PDK4: Life Technologies and Expression Analysis (LTEA) Assay for Pyruvate Dehydrogenase Kinase 4 (PDK4) using HepaRG (AID 2283525)
In short: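 HepaRG (human liver line), 48 h chemical exposure, 8-pt half-log CRC top 100 uM, 0.5% DMSO vehicle, duplicates. Readout: TaqMan qRT-PCR of PDK4 mRNA, housekeeping-normalized; gain/loss fit relative to DMSO baseline.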

[10] = read-out: NAD(P)H dehydrogenase [quinone] 1 (NQO1), NQO1 (gene 1728); assay: LTEA_HepaRG_NQO1: Life Technologies and Expression Analysis (LTEA) Assay for NAD(P)H dehydrogenase [quinone] 1 (NQO1) using HepaRG (AID 2283526)
In short: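 In this assay, gene expression is read by qRT-PCR after 48 h exposure of HepaRG cells to eight concentrations (max 100 uM, half-log) in 0.5% DMSO. Each chemical runs in duplicate, and activity is scored relative to vehicle.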

[11] = read-out: succinate dehydrogenase complex iron sulfur subunit B (SDHB), SDHB (gene 6390); assay: LTEA_HepaRG_SDHB: Life Technologies and Expression Analysis (LTEA) Assay for succinate dehydrogenase complex iron sulfur subunit B (SDHB) using HepaRG (AID 2283528)
In short: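 HepaRG cells (~100,000/well, plated 48 h) exposed in duplicate for 48 h in serum-free induction medium to 8-point half-log series from 100 uM in 0.5% DMSO; mRNA by qRT-PCR normalised to ACTB, GAPDH, POLR2A; bidirectional fit versus DMSO.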

[12] = read-out: Signal transducer and activator of transcription 3 (Homo sapiens) (UniProt P40763); assay: LTEA_HepaRG_STAT3: Life Technologies and Expression Analysis (LTEA) Assay for Signal transducer and activator of transcription (STAT3) using HepaRG (AID 2283529)
In short: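 HepaRG, 48 h exposure, 8-pt half-log series (top 100 uM), 0.5% DMSO vehicle, duplicates. Readout: STAT3 transcript by Fluidigm qRT-PCR, housekeeping-normalized; bidirectional fit vs DMSO baseline.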

[13] = read-out: solute carrier (SLCO1B1), SLCO1B1 (gene 10599); assay: LTEA_HepaRG_SLCO1B1: Life Technologies and Expression Analysis (LTEA) Assay for solute carrier (SLCO1B1) using HepaRG (AID 2283530)
In short: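 Differentiated human HepaRG cells, plated 48 h, switched to serum-free induction medium and exposed in duplicate for 48 h to 8 half-log concentrations (top 100 uM) in 0.5% DMSO. SLCO1B1 mRNA by TaqMan qRT-PCR, normalized to ACTB/GAPDH/POLR2A.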

[14] = read-out: sulfotransferase 2A1 (SULT2A1), SULT2A1 (gene 6822); assay: LTEA_HepaRG_SULT2A1: Life Technologies and Expression Analysis (LTEA) Assay for sulfotransferase 2A1 (SULT2A1) using HepaRG (AID 2283531)
In short: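 Differentiated human HepaRG cells in serum-free induction medium were exposed for 48 h to eight half-log concentrations (top 100 uM, 0.5% DMSO). SULT2A1 mRNA was measured by qRT-PCR, normalized to ACTB, GAPDH and POLR2A, and fitted bidirectionally against DMSO.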

[15] = read-out: Transforming Growth Factor (TGFA), TGFA (gene 7039); assay: LTEA_HepaRG_TGFA: Life Technologies and Expression Analysis (LTEA) Assay for Transforming Growth Factor (TGFA) using HepaRG (AID 2283532)
In short: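 qRT-PCR read-out of TGFA transcript, normalized to three housekeeping genes, fitted bidirectionally against 0.5% DMSO baseline. Human HepaRG cultures received chemicals for 48 h at eight half-log concentrations, top 100 uM.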

[16] = read-out: Transforming Growth Factor (TGFB1), TGFB1 (gene 7040); assay: LTEA_HepaRG_TGFB1: Life Technologies and Expression Analysis (LTEA) Assay for Transforming Growth Factor (TGFB1) Transporter using HepaRG (AID 2283533)
In short: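 Differentiated human HepaRG cells in serum-free induction medium were exposed in duplicate for 48 h to eight concentrations (top 100 uM, half-log steps, 0.5% DMSO). TGFB1 mRNA was quantified by qRT-PCR, normalized to ACTB, GAPDH, POLR2A, and fitted bidirectionally against DMSO.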

[17] = read-out: TIMP1, TIMP1 (gene 7076); assay: LTEA_HepaRG_TIMP1: Life Technologies and Expression Analysis (LTEA) Assay for TIMP1 using HepaRG (AID 2283534);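 note: TaqMan qRT-PCR signal normalized to ACTB GAPDH and POLR2A housekeeping genes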
In short: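 Differentiated human HepaRG cells in serum-free induction medium were exposed 48 h to chemicals (8 half-log concentrations, top 100 uM, 0.5% DMSO). TIMP1 mRNA was quantified by TaqMan qRT-PCR, normalized to ACTB/GAPDH/POLR2A; bidirectional fit versus DMSO.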

[18] = read-out: Tumor necrosis factor receptor 1 (TNFRSF1A), TNFRSF1A (gene 7132); assay: LTEA_HepaRG_TNFRSF1A: Life Technologies and Expression Analysis (LTEA) Assay for Tumor necrosis factor receptor 1 (TNFRSF1A) using HepaRG (AID 2283535)
In short: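 Differentiated human HepaRG cells were exposed in duplicate for 48 h in serum-free induction medium to eight concentrations (top 100 uM, half-log steps, 0.5% DMSO). TNFRSF1A mRNA was quantified by qRT-PCR, normalized to ACTB, GAPDH and POLR2A, then fitted bidirectionally against DMSO.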

[19] = read-out: Nuclear factor erythroid 2-related factor 2 (Homo sapiens) (UniProt Q16236); assay: LTEA_HepaRG_NFE2L2: Life Technologies and Expression Analysis (LTEA) Assay for Nuclear factor erythroid 2-related factor 2 (NFE2L2) Transcription Factor using HepaRG (AID 2283527);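 note: TaqMan qRT-PCR transcript level normalised to ACTB GAPDH and POLR2A housekeeping genes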
In short: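 HepaRG, 48 h dosing, 8-pt half-log series from 100 uM in 0.5% DMSO, duplicates. Read-out: NFE2L2 mRNA by qRT-PCR (ACTB/GAPDH/POLR2A normalization). Bidirectional curve fit vs DMSO baseline.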

Measured: AC50

Sequence of Nuclear factor NF-kappa-B p105 subunit (Homo sapiens) (P19838 whole entry, looked up): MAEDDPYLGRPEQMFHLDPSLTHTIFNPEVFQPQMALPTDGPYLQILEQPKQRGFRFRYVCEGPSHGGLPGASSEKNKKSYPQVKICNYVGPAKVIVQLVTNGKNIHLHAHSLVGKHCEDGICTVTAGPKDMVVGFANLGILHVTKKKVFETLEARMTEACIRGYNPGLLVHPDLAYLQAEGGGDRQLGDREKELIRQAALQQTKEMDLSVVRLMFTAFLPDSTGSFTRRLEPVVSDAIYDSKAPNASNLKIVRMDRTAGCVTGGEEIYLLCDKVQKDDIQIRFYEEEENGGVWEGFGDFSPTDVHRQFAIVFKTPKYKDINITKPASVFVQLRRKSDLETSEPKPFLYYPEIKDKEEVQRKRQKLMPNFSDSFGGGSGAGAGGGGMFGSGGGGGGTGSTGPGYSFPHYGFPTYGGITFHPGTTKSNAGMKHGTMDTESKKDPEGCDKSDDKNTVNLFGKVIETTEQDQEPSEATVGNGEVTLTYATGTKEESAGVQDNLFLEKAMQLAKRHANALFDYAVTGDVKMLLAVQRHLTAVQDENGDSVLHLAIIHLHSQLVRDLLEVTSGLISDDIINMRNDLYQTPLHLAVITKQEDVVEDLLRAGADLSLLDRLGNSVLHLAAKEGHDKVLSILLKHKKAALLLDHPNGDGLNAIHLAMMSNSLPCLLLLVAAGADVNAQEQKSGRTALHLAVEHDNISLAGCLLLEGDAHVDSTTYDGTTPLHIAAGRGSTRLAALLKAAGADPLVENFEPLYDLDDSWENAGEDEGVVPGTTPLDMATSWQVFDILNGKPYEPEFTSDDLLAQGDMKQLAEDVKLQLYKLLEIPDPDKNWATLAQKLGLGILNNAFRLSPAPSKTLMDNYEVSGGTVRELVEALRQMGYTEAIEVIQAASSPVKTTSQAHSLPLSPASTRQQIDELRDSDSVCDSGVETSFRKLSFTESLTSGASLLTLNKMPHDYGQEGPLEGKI
Sequence of Signal transducer and activator of transcription 3 (Homo sapiens) (P40763 whole entry, looked up): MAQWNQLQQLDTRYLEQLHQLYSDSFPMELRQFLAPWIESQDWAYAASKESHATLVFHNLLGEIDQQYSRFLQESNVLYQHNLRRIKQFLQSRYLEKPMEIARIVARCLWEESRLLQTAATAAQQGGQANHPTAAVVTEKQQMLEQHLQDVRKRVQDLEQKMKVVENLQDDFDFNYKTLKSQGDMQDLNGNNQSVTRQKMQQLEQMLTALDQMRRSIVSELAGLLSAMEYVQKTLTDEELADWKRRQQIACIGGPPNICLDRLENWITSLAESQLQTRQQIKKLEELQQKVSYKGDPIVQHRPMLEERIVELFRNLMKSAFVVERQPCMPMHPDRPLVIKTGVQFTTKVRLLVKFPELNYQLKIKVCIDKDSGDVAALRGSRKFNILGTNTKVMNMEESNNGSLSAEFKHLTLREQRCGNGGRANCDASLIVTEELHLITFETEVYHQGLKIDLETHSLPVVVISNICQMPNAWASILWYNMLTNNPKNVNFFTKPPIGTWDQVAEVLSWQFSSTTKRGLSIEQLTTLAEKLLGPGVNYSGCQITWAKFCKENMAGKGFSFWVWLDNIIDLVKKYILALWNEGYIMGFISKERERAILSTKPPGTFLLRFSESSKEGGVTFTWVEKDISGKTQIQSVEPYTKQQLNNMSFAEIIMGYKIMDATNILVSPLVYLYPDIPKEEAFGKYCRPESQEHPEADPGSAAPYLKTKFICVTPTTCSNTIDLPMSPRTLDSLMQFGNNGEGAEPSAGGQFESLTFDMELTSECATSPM
Sequence of Nuclear factor erythroid 2-related factor 2 (Homo sapiens) (Q16236 whole entry, looked up): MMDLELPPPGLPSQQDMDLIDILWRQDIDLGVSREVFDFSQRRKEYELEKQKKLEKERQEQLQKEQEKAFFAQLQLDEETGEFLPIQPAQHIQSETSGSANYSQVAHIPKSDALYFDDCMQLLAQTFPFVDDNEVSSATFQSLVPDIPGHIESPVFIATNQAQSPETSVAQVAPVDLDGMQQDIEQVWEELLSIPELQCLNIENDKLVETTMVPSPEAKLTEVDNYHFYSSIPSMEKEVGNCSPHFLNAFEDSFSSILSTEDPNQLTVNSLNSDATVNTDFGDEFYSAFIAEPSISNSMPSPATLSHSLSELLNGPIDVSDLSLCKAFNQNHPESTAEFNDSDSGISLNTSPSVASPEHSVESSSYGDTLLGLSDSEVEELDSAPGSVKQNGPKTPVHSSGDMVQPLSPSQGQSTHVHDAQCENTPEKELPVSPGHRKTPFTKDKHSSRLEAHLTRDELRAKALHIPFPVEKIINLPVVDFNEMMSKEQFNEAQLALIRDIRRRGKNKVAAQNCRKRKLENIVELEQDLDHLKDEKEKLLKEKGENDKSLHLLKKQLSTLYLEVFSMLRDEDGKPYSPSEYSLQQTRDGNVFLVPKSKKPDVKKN

O=[Si]=O
not listed: [19]
inactive: all other assays above

CC(=O)OCC(COC(C)=O)OC(C)=O
not listed: [19]
inactive: all other assays above

CCCCCCCC(=O)OC
active: [7] 12.2 µM
not listed: [16] | [19]
inactive: all other assays above

NC(=Nc1ccccc1)Nc1ccccc1
active: [4] 19.3 µM
not listed: [5]
inactive: all other assays above

CSc1ccc(Oc2ccc(S(N)(=O)=O)cc2CN(C)C)cc1C
active: [4] 72.7 µM
not listed: [16] | [19]
inactive: all other assays above

CCC(C)N(C)C(=O)c1cc2ccccc2c(-c2ccccc2Cl)n1 (stereo not given)
active: [2] 31.8 µM | [4] 13.1 µM | [8] 6.3 µM | [9] 40.9 µM | [11] 11.1 µM | [14] 8.44 µM
not listed: [16] | [19]
inactive: all other assays above

CC(C)c1cccc(C(C)C)c1
not listed: [19]
inactive: all other assays above

CC(N)=O
active: [18] 0.243 µM
not listed: [5] | [7]
inactive: all other assays above
